Source: PubChem BioAssay (Tox21)
Records with an inconclusive call do not appear. Active and inactive are the calls of the source. Calls follow the shape of the full dose curve. Non-standard residues stand in square brackets, D forms with d. Residues, ends and D or L forms follow the SMILES beside them. pGlu = O=C1CC[C@@H](C(=O)O)N1

Experiment: qHTS assay for small molecule agonists of the p53 signaling pathway - cell viability (AID 651633);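 also: p53RE-bla HCT reporter cells with a stable beta-lactamase p53 reporter; nearly all actives have a fitted effect of over 30% in size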
Details: p53RE-bla HCT-116 viability, ATP luminescence, 16 h; series mostly up to 83.3 µM; activity change, negative = cytotoxicity: at the top concentration
Outline: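 p53RE-bla cells, seeded at 4,000 per well and rested 5 h at 37 C/5% CO2, received compounds in DMSO for 16 h at 37 C. CellTiter-Glo was then added, and luminescence was read after 30 min at room temperature to gauge cytotoxicity.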
% is scaled to controls: 0 for no effect and ±100 for the full control effect.

Row | SMILES | activity change, negative = cytotoxicity
1 | COc1cc2c(cc1OC)[C@@H](c1ccccc1)CN(C)CC2 | 23.5% (inactive)
2 | CCC(Cc1c(I)cc(I)c(O)c1I)C(=O)O (centres undefined) | 9.33% (inactive)
3 | CC(=O)Oc1cccc(C(=O)O)c1OC(C)=O | 13.1% (inactive)
4 | O=C(NNCS(=O)(=O)O)c1ccncc1 | 16.4% (inactive)
5 | CO/N=C(\C(=O)N[C@@H]1C(=O)N2C(C(=O)O)=C(CSC(=O)c3ccco3)CS[C@H]12)c1csc(N)n1 | 9.71% (inactive)
6 | O=c1[nH]cnc2[nH]cc(CN3CCCCC3)c12 | 7.18% (inactive)
7 | CO/N=C(\C(=O)N[C@@H]1C(=O)N2C(C(=O)OCOC(=O)C(C)(C)C)=C(/C=C\c3scnc3C)CS[C@H]12)c1csc(N)n1 | 13.7% (inactive)
8 | CCCC(=O)O[C@]1(C(=O)COC(C)=O)CC[C@H]2[C@@H]3C[C@H](F)C4=CC(=O)C=C[C@]4(C)[C@@]3(F)[C@@H](O)C[C@@]21C | -10% (inactive)
9 | CCCc1ccc(C(=O)O)cc1 | -5.53% (inactive)
10 | CC1(C)S[C@@H]2[C@H](NC(=O)C(C(=O)Oc3ccc4c(c3)CCC4)c3ccccc3)C(=O)N2[C@H]1C(=O)O (some centres undefined) | 14.4% (inactive)
11 | CO[C@@]1(NC(=O)C2SC(=C(C(N)=O)C(=O)O)S2)C(=O)N2C(C(=O)O)=C(CSc3nnnn3C)CS[C@@H]21 (some centres undefined) | 11.7% [at 39.1 µM] (inactive)
12 | O=C1CCC(=O)N1CO | 14% (inactive)
13 | C[C@@H](O)[C@H]1C(=O)N2C(C(=O)[O-])=C(SC3Cn4cnc[n+]4C3)[C@H](C)[C@H]12 (some centres undefined) | 20.1% (inactive)
14 | CC(C)[C@@H]1CC[C@@H](C)C[C@H]1OC(=O)c1ccccc1O | 21.3% (inactive)
15 | N#Cc1ccc2c(c1)N(CCCN1CCC(O)CC1)c1ccccc1S2 | -14.6% (inactive)
16 | CO[C@H]1C[C@H](O[C@H]2[C@H](C)[C@@H](O[C@@H]3O[C@H](C)C[C@H](N(C)C)[C@H]3OC(C)=O)[C@@H](C)C[C@]3(CO3)C(=O)[C@H](C)[C@@H](OC(C)=O)[C@@H](C)[C@@H](C)OC(=O)[C@@H]2C)O[C@@H](C)[C@@H]1OC(C)=O | 18.7% [at 39.1 µM] (inactive)
17 | C[C@]12CC[C@@H]3c4ccc(OS(=O)(=O)O)cc4CC[C@H]3[C@@H]1CCC2=O | 14.2% (inactive)
18 | Nc1nc2c(c(=O)[nH]1)N(C=O)C(CNc1ccc(C(=O)N[C@@H](CCC(=O)O)C(=O)O)cc1)CN2 (some centres undefined) | 13% [at 39.1 µM] (inactive)
19 | C/C=C(/CC[C@@H](C)[C@H]1CC[C@H]2C3=CC[C@H]4[C@H](C)[C@@H](O)CC[C@]4(C)[C@H]3CC[C@]12C)C(C)C | 8.39% (inactive)
20 | OC[C@H]1O[C@@H](n2cnc3c2NC=NC[C@H]3O)C[C@@H]1O | -17.3% (inactive)

Row | SMILES | activity change, negative = cytotoxicity
21 | O=C(O)c1nc(=O)[nH]c(=O)[nH]1 | 1.91% (inactive)
22 | C=CCSSSCC=C | 19.1% (inactive)
23 | CS(=O)(=O)Nc1cc2occ(NC=O)c(=O)c2cc1Oc1ccccc1 | 4.9% (inactive)
24 | CC(C(=O)O)c1ccc(C2CCCCC2)c2ccccc12 (centres undefined) | -29.5% (inactive)
25 | CC[C@H](C)[C@H](NC(=O)[C@H](Cc1ccccc1)NC(=O)[C@H](C)NC(=O)[C@H](CC(=O)O)NC(=O)[C@H](CCCCN)NC(=O)[C@H](CO)NC(=O)[C@@H]1CCCN1C(=O)[C@@H]1CCC(=O)N1)C(=O)NCC(=O)N[C@@H](CC(C)C)C(=O)N[C@@H](CCSC)C(N)=O ([pGlu]PSKDAFIGLM-NH2) | 8.89% (inactive)
26 | Cc1cccc(C)c1NC(=O)NC1=CCCN1C | 15% (inactive)
27 | Cn1cc(NC(=O)c2cc(NC(=O)c3cc(NC=O)cn3C)cn2C)cc1C(=O)NCCC(=N)N | 7.26% (inactive)
28 | CCCCCCCCCCCCCCCC(=O)O[C@@H]1[C@@H](O)[C@@H](O)[C@@H]([C@H](NC(=O)[C@@H]2C[C@@H](CCC)CN2C)[C@H](C)Cl)O[C@@H]1SC | 11.4% (inactive)
29 | Cc1cccc(Nc2ncccc2C(=O)O)c1C | 7.66% (inactive)
30 | NCCCNCCCCNC(=O)C(O)NC(=O)CCCCCCN=C(N)N (centres undefined) | 10.9% (inactive)
31 | CC1(C)C2CC[C@]3(C)[C@H](C(=O)C=C4[C@@H]5C[C@@](C)(C(=O)O)CC[C@]5(C)CC[C@]43C)[C@@]2(C)CC[C@@H]1O[C@H]1O[C@H](C(=O)O)[C@@H](O)[C@H](O)[C@H]1O[C@@H]1O[C@H](C(=O)O)[C@@H](O)[C@H](O)[C@H]1O (some centres undefined) | 20.8% (inactive)
32 | CN1c2c(nc(N)[nH]c2=O)NCC1CNc1ccc(C(=O)NC(CCC(=O)O)C(=O)O)cc1 (centres undefined) | 8.33% (inactive)
33 | Oc1cc(O)cc(O)c1 | -13.9% (inactive)
34 | NC(=O)OCC(O)COc1ccc(Cl)cc1 (centres undefined) | -13% [at 39.1 µM] (inactive)
35 | O=C1NC(=O)[C@H]2[C@@H]1[C@@H]1C=C[C@H]2C1 | 14.7% (inactive)
36 | CC(C)[C@H](N)C(=O)OCC(CO)OCn1cnc2c(=O)[nH]c(N)nc21 (some centres undefined) | 9.94% (inactive)
37 | Cc1ncc(C[n+]2csc(CCOP(=O)(O)OP(=O)(O)O)c2C)c(N)n1 | 14% (inactive)
38 | NCCCC[C@H](N)C(=O)O | -12.8% (inactive)
39 | CNCC(O)c1ccc(OC(=O)C(C)(C)C)c(OC(=O)C(C)(C)C)c1 (centres undefined) | -8.49% [at 39.1 µM] (inactive)
